# Experimental data published in ChEMBL document CHEMBL1157539, “Thousands of chemical starting points for antimalarial lead identification” (Nature, 2010).
# Tested on: Plasmodium falciparum
# Experiment: GSK_TCMDC: Inhibition of Plasmodium falciparum Dd2 in whole red blood cells, using parasite LDH activity as an index of growth. Test compounds present at 2uM
# Format: functional
row,Compound,Inhibition
1,O=C(c1ccc(-c2cnc3[nH]cc(-c4ccc(C(=O)N5CCOCC5)cc4)c3c2)cc1)N1CCOCC1,0%
2,Cc1ccc(C)c(NC(=O)NCCNc2ccnc(Nc3ccc(F)cc3)n2)c1,5%
3,CS(=O)(=O)c1ccc(CCNCc2ccc(-c3ccc(CN(C(=O)c4ccc(Cl)nc4)C4CCN(Cc5ccccc5)CC4)cc3)nc2)cc1.O=C(O)C(F)(F)F,70%
4,O=C(COc1ccc(C(=O)c2ccccc2)cc1)Nc1nccs1,18%
5,O=C(Cc1c[nH]cn1)Nc1cccc(-c2cccc(-c3nc4ccccc4[nH]3)c2)c1,60%
6,COc1ccc(CNCc2ccccc2)cc1-c1ccc(S(=O)(=O)NCCN2CCCC2)s1.O=C(O)C(F)(F)F,62%
7,CN(C)c1cccc2c1nc(-c1ccco1)n2CC1CCCN1.O=C(O)C(F)(F)F (stereo unspecified),46%

# Tested on: HepG2
# Experiment: GSK_TCMDC: Percent inhibition of human HepG2 cell line. Test compounds present at 10uM.
# Format: functional
row,Compound,Inhibition
1,COc1cccc(-c2cc(C(F)(F)F)n3ncc(C(=O)Nc4cc(C)ccc4O)c3n2)c1,0%
2,Cc1nc(N)nc(N)c1CCCOc1ccccc1Br,53%
3,O=C(NC1CCCc2ccccc21)[C@@H]1CCCN1C(=O)c1ccc(O)c(-c2ccc(Cl)c(Cl)c2)c1 (stereo partly specified),0%
4,Cc1csc(NC(=O)c2cn(-c3ccccc3)nc2-c2cccs2)n1,0%
5,CC1CCN(C(=O)CSc2nc(-c3ccc(C(C)C)cc3)no2)CC1,0%
6,COc1ccc(CCn2c(=N)c(C(=O)NCc3cccnc3)cc3c(=O)n4ccccc4nc32)cc1,16%
7,COc1ccc2nc(C)cc(Nc3ccc(Cl)cc3)c2c1,10%
8,CC(C)OC(=O)c1ccc(NC(=O)N[C@@H](Cc2ccc(O)cc2)C(=O)NC2CCC(CCN3C4CCC3c3ccccc34)CC2)cc1.O=C(O)C(F)(F)F (stereo partly specified),3%
9,Cc1sc2nc(CN3CCCC3)nc(-n3c(NCCO)nc4ccccc43)c2c1C,19%
10,CCc1cn2c3c(cc(C(=O)N[C@@H](Cc4ccccc4)[C@H](O)CNC(C)C)cc13)N(C)S(=O)(=O)C2.O=CO,16%
11,Cc1cccc2nc(-c3cccc(-c4cccc(NC(=O)CNc5ccc(C(N)=O)cc5)c4)c3)[nH]c12,15%
12,CCCCn1c(=N)c(C(=O)NCc2cccnc2)cc2c(=O)n3cccc(C)c3nc21,7%
13,O=C(c1ccc(-c2cccc(-c3nc4cc(F)ccc4[nH]3)c2)cc1)N1CCCCC1CN1CCC(O)C1 (stereo unspecified),11%
14,CCN(CCCN1CCCCC1)c1cc(C)nc(Nc2ccc(C)c(Br)c2)n1.O=C(O)C(F)(F)F,42%
15,N#Cc1ccc2c(c1)CN(C1CCC(NC(=O)/C=C/c3cc(C(F)(F)F)cc(C(F)(F)F)c3)CC1)CCC2 (stereo unspecified),34%
16,CC(NC(=O)c1ccc(O)c(-c2ccc(Cl)c(Cl)c2)c1)C(=O)NC1CCCCC1 (stereo unspecified),0%
17,CS(=O)(=O)Cc1ccc(Nc2nccc(-c3c(-c4cccc(C(=O)Nc5c(F)cccc5F)c4)nn4ccccc34)n2)cc1,85%
18,Br.Cc1cccc2c(CON3C(N)=NC(N)=NC3(C)C)cccc12,64%
19,O=C(NCc1cccc2ccccc12)c1ccc(CNC2CCN(Cc3ccccc3)CC2)cc1.O=C(O)C(F)(F)F,15%
20,Cc1cccc2nc(-c3cccc(-c4ccc(CNCCc5ccncc5)cc4)c3)[nH]c12.O=C(O)C(F)(F)F,40%
21,Cn1nc(-c2ccc(NC(=O)Nc3cc(C(F)(F)F)cc(C(F)(F)F)c3)c(F)c2)c2cnc(NCCN3CCOCC3)nc21.O=C(O)C(F)(F)F,43%
22,c1ccc(Oc2ccc(Nc3ccnc4ccc(-c5ccco5)cc34)cc2)cc1,0%
23,CCN(CC)CCCNc1ncc2c(-c3ccc(NC(=O)Nc4cc(C(F)(F)F)ccc4F)c(F)c3)nn(C)c2n1.O=C(O)C(F)(F)F,100%
24,O=C(Cc1ccccc1)NC(Nc1ccc([N+](=O)[O-])cc1)C(Cl)(Cl)Cl (stereo unspecified),21%
25,COc1ccc(CNCc2ccc(-c3ccc(-c4nc5cc(C(F)(F)F)ccc5[nH]4)cc3)cc2)cc1.O=C(O)C(F)(F)F,75%
26,Cn1c(N)cc(-c2ccc(Br)cc2)c2c(=O)nc(N)nc1-2,5%
27,COc1ccc(N2CCN(CCCCNC(=O)c3ccc(NC(=O)c4ccc(Cl)c(Cl)c4)cc3)CC2)c(OC)c1,23%
28,COc1ccc2nccc([C@@H](O)CN3CCC(NC(=O)c4cccc(-c5cc(C)no5)c4)CC3)c2c1,19%
29,Fc1cccc(C=NN=c2cc[nH]c3ccccc23)c1,3%
